In all, about 24,000 compounds went through this assay and about 150 (0.62%) were called active.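 How the source made its calls: active means fluorescence ratio above 2.44, which is 1 plus 3 SD of all ratios; inconclusive means signal too bright to measure linearly, ratio around 10 or more; inactive means fluorescence ratio below 2.44.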 The list comes from a sample in which actives are over-represented; it also holds similar structures and randomly drawn compounds.
assay: intrinsic compound fluorescence with Jurkat cells – cell-based, flow cytometry, artefact control for VLA-4 allosteric ligand project, primary screen (AID 576); conditions: compound autofluorescence, active compounds read high, 1 = vehicle-only cell background;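 further: green fluorescence of cells measured with 488 nm excitation and 530 nm emission; tested at 10 µM compound in the well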

Fluorescence ratio, inactive:
CCCOc1ccc(C2c3c(oc4cc(C)c(C)cc4c3=O)C(=O)N2CCCN2CCOCC2)cc1 (stereo not drawn) 0.94
CCCCc1nc2c(=O)[nH]c3ccccc3c2o1 1.21
Cc1ccc(-n2nc3c(c2NC(=O)c2ccc4c(c2)OCO4)CSC3)c(C)c1 0.97
CC1CSc2nnc(CCc3ccccc3)n21 (stereo not drawn) 1
COc1ccc(CCN(Cc2cc3cccc(C)c3[nH]c2=O)C(=O)N2CCCC2)cc1OC 1.08
Cc1cc(C)c2c(n1)nn1c(N3CCN(c4cccc(Cl)c4)CC3)cc(C)nc21 1.1
O=C(c1ccco1)N1CCN(C(=O)C2CC(c3ccc(F)cc3)=NO2)CC1 (stereo not drawn) 1.01
Cn1cccc1C1(C(F)(F)F)NCCNC1=O (stereo not drawn) 1.07
CCCOc1ccc(-c2nc(N)n[nH]2)cc1 1.01
CSc1ccc(S(=O)(=O)Nc2cccc(F)c2)cc1 0.98
Cc1c(C(=O)Nc2ccccc2Cl)oc2ccc(S(=O)(=O)N3CCC4(CC3)OCCO4)cc12 0.97
CCOc1ccccc1NC(=O)C1CCN(S(=O)(=O)c2c(C)nn(C)c2C)CC1 1.02
COc1ccc(OC)c(C(=O)c2ccc(C(=O)O)cc2)c1 0.99
COc1cccc(NC(=O)C2CCCN2C(=O)OCc2ccccc2)c1 (stereo not drawn) 1.04
Cc1ccc(NC(=O)NCC(c2cccnc2)N2CCOCC2)cc1 (stereo not drawn) 0.96
CC(=O)N(CC1CCCO1)C1(C(=O)NC2CCCC2)CCCCC1 (stereo not drawn) 0.95
N#Cc1ccc(COC(=O)Cn2nnc(-c3ccccc3)n2)cc1 1.04
CCOC(=O)C1CCN(C(=O)Cc2c(C(=O)O)[nH]c3ccccc23)CC1 1.09
CCOC(=O)N1CCN(C(=O)c2cn(C)c3ccc(S(=O)(=O)N4CCCC4)cc3c2=O)CC1 1.07
O=C(CN1CCOc2ccccc21)N1CCC(Cc2ccccc2)CC1 1.07
CCOC(=O)c1sc(=S)n2c1[nH]c(=O)c1ccc(C(=O)OC)cc12 1.2
C=C1c2cc(CC)ccc2NC(=O)N1c1ccc(C)cc1 1.01
CCOc1ccc(-c2nnc3ccc(SC)nn23)cc1 0.96
CCOC(=O)N1CCN(S(=O)(=O)c2cc3c(cc2C)NC(=O)CO3)CC1 1.09
COc1ccc(N2C(=O)CCC(C(=O)N(C)C3CCCCC3)C2c2ccc(OC)c(OC)c2)cc1 (stereo not drawn) 0.98
CCOc1ccc(N(CC(=O)OC)S(=O)(=O)c2c(C)noc2C)cc1 1.04
Cc1c(C(=O)N2CC(C)OC(C)C2)sc2nc(-c3ccccc3)cn12 (stereo not drawn) 1.33
CCOC(=O)N1CCC(NC(=O)CCc2cn(C)c3ccccc23)CC1 0.96
CNC(=O)c1ccc2nc(NC(C)=O)sc2c1 1.01
O=C(CN1CCOCC1)Nc1c2c(nc3c1CCC3)CCC2 0.96
CC(=O)Nc1ccc(NS(=O)(=O)c2cc(C)sc2C)cc1 2.14
CCOC(=O)c1sc(=S)n(-c2cccc(OC)c2)c1N 1.14
COc1ccc(C2CC(c3ccccc3)Nc3ncnn32)cc1 (stereo not drawn) 1.19
CCOC(=O)N1CCC(NC(=O)COc2cc(=O)n(C)c3ccccc23)CC1 0.98
CCN1C(=O)/C(=C2/Sc3ccccc3N2CCCS(=O)(=O)O)SC1=S 1
COc1cc2c(cc1OC)C(c1ccc(C)o1)CC(=O)N2 (stereo not drawn) 1
COC(=O)C1=C(C)Nc2ncnn2C1c1ccco1 (stereo not drawn) 1.02
CC1CCN(Cc2nc3c(c(=O)n(C)c(=O)n3C)n2Cc2cccc3ccccc23)CC1 1.06
CCOC(=O)Cn1c(=O)oc2cc(S(=O)(=O)NCC3CCCO3)ccc21 (stereo not drawn) 1.88
COCCCNC(=O)CCc1nc2cccnc2n1Cc1ccc(OC)cc1 1.04
Cc1cc(NC(=O)CSCc2nc(-c3cccc(Cl)c3)oc2C)no1 1.07
O=C(Cn1nc(Cc2cccnc2)c2ccccc2c1=O)NCC1CCCO1 (stereo not drawn) 1.02
O=C(Cn1cc2c(n1)CCCCC2)NCCN1CCOCC1 0.97
CCn1c(CSc2ncccn2)nnc1SCC(=O)N1c2ccccc2CC1C (stereo not drawn) 1
COc1ccccc1-c1c(C)nn2c(C)c(C(C)=O)cnc12 0.98
O=C(O)CCN1C(=O)CC2(CCCCC2)C1=O 1
COc1cccc(-c2nc3n(n2)C(c2ccccc2Cl)C(C(N)=O)=C(C)N3)c1 (stereo not drawn) 1.01
O=S1(=O)CCN2C(=N1)SC1=C2CCN(Cc2ccccc2)C1 0.99
CCOC(=O)N1CCN(CC(=O)c2ccc3c(c2)CCN3)CC1 0.99
COc1ccccc1-n1cnc2cc(C(=O)NCC3CCCO3)ccc21 (stereo not drawn) 1.03
CC(=O)N1C(=O)C2(Nc3ccccc3N2)c2ccccc21 1.04
CCn1ncc(C2=NOC(C(=O)N3CCN(c4ccccc4)CC3)C2)c1C (stereo not drawn) 1.1
COc1ccc(C2C(C(=O)N3CCN(c4ccc(OC)cc4)CC3)c3ccccc3C(=O)N2C)cc1 (stereo not drawn) 1.1
CCCCC(=O)N(c1ccc(OC)cc1)C1C=CS(=O)(=O)C1 (stereo not drawn) 1.03
COc1ccccc1CNC(=O)Cn1cc2c(n1)CCCC2 1.04
Cc1ccc(C)c(NS(=O)(=O)c2cc(Br)cnc2N)c1 1.02
CCC1CCCCN1CCNS(=O)(=O)c1ccc2c(c1)CCN2C(C)=O (stereo not drawn) 1.02
COc1ccccc1N1CCN(Cc2nnnn2CCc2ccccc2)CC1 0.99
COCCNC(=O)c1snc2ccc(Cl)cc12 1
CC(=O)Nc1nonc1-c1nc2ccccc2n1Cc1ccccn1 1.24
O=C(CCn1c(=O)oc2ccccc21)Nc1ccon1 1.03
Cc1ccc(S(=O)(=O)NCCN2CCOCC2)cc1C 1.05
Cc1ccc(-c2ccc(=O)n(CC(=O)NCCCN3CCCCC3)n2)cc1 1.06

Reference: PubChem BioAssay AID576 (NMMLSC, 2007)
